Data on 29 compounds can be found in PubChem BioAssay.

In this test the target is Torsin-1A-interacting protein 2 (Homo sapiens) (UniProt Q8NFQ8). Put plainly: small molecules binding lysate-expressed LULL1 – cell lysate, human LULL1 lysate, 635/667 nm fluorescence, primary screen (AID 1092).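 Also: probe is lysate of COS7 cells overexpressing human LULL1; score merges per-feature 667 nm fluorescence with signal-to-noise.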 The settings on record: small-molecule microarray, hLULL1 lysate binding, 635 nm fluorescence; higher = more signal.
Chain of Torsin-1A-interacting protein 2 (Homo sapiens) (Q8NFQ8 whole entry, looked up): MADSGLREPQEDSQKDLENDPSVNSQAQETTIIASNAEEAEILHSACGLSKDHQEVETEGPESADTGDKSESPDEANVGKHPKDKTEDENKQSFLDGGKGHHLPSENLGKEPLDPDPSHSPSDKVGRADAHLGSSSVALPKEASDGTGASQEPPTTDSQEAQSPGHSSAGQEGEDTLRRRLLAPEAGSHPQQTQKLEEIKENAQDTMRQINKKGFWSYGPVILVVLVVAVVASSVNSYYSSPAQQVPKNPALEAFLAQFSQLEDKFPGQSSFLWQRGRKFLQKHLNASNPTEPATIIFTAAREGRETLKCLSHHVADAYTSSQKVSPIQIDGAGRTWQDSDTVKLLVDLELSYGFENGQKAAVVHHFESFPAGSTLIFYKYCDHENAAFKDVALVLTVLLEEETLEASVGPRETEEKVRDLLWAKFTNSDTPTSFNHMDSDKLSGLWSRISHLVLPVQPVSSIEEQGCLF
Turning to `C#CCCCON=C1[C@H]2CCn3c(=O)n(C)c(=O)n3[C@H]2[C@H](O)[C@@H]2O[C@H]12`, the composite z-score was -0.0133.
In the case of `CCCCC#C[C@@H]1C=C[C@H](OC(C)=O)[C@@H](COC(C)=O)O1` it was 0.456.
In the case of `CO[C@@H]1COC(=O)[C@@H](C)COC(=O)[C@@H](C)NC(=O)CC=C[C@@H]1C`, the composite z-score was -0.963.
In the case of `Cc1ccc(S(=O)(=O)OC[C@H]2CN3[C@H](c4ccc(Br)cc4)[C@@H](C)CC[C@H]3C(=O)O2)cc1` it was 1.3; in that of `COc1ccc(COC(=O)NN=C2C[C@@H](O)[C@@H](O)[C@@H]3[C@@H]4C(=O)N(c5cccc(Oc6ccccc6)c5)C(=O)[C@@H]4CC[C@@H]23)cc1`, 0.624; in that of `O=C1C2=CC[C@H]3C(=O)N(c4cccc(Oc5ccccc5)c4)C(=O)[C@H]3[C@H]2[C@H](O)[C@@H]2O[C@H]12`, -0.122.
In the case of `CC(CCN1CCCCc2nc(C)c(C)cc21)=NO[C@H](C)c1cn([C@H](CO)Cc2ccccc2)nn1` it was 0.592; in that of `CO[C@@H]1COC(=O)[C@H](CCSC)NC(=O)CC=C[C@@H](C)COC(=O)CCC[C@H]1C`, -0.86.
In the case of `CC(CCN1CCCc2nc(C)c(C)cc21)=NO[C@@H](C)c1cc(-c2c(C)cc(C)cc2C)no1` it was 1.33; in that of `CO[C@@H]1COC(=O)[C@@H](C)NC(=O)CC=C[C@@H](C)[C@H](NS(=O)(=O)c2ccc(C)cc2)COC(=O)[C@H](C)NC(=O)CC=C[C@H]1C`, 0.537; in that of `CCN1C(=O)[C@H]2[C@H]3[C@H](O)[C@H](O)CC(=NOC[C@H]4O[C@H](c5ccccc5)C=C[C@@H]4Oc4ccc(OC)cc4)[C@@H]3CC[C@H]2C1=O`, 0.996.
Regarding `CCOC(=O)[C@H](CC(C)C)NC(=O)CCC1CC(OC(=O)NCc2cccc3ccccc23)CC2(CCCC(COC(=O)NCC3CCCCC3)O2)O1` (some centres undefined), the composite z-score was 1.11.
For `CC(C)CCN1CCc2nc(COc3ccccc3)c3c(c2C1)CO[C@@H](C)C3`, the composite z-score turned out to be 1.25.
Regarding `COC(=O)CC=C[C@@H](C)[C@@H](C=NO[C@H](C)c1cn([C@H](CO)Cc2ccccc2)nn1)OC`, the composite z-score was 0.169.
The value for `CON=C(C)CCC(=O)OC[C@H]1O[C@H](c2ccccc2)C=C[C@@H]1Oc1ccc(OC)cc1` was -0.225.
In the case of `CCOC(=O)NN=C1C[C@@H](O)[C@@H](O)[C@@H]2[C@@H]3C(=O)N(c4cccc(Oc5ccccc5)c4)C(=O)[C@@H]3CC[C@@H]12` it was 1.26; in that of `CCN1C(=O)[C@H]2[C@H]3[C@H](O)[C@H](O)CC(=NO[C@@H](C)c4cn([C@H](CO)Cc5ccccc5)nn4)[C@@H]3CC[C@H]2C1=O`, 1.28; in that of `COC(=O)CC=C[C@@H](C)[C@@H]1C=C[C@H](O)[C@@H](CO)O1`, 0.296.
Regarding `C[C@@H](ON=C1[C@H]2CCn3c(=O)n(-c4ccccc4)c(=O)n3[C@H]2[C@H](O)[C@@H]2O[C@H]12)c1cn([C@@H]2COC[C@H]2O)nn1`, the composite z-score is -0.219.
As for `CC(CCC(=O)OC[C@H]1O[C@H](C#Cc2ccccc2)C=C[C@@H]1Oc1ccc(C)cc1)=NO[C@H](C)c1cn([C@H](CO)Cc2ccccc2)nn1`, the composite z-score was determined as 1.05.
In the case of `C#CCCCON=C1C[C@@H](O)[C@@H](O)[C@@H]2[C@@H]3C(=O)N(C(C)(C)C)C(=O)[C@@H]3CC[C@H]12` it was -0.0077.
For the compound `COc1ccc(COC(=O)NN=C2C[C@@H](O)[C@@H](O)[C@@H]3[C@@H]4C(=O)N(C5CCCCC5)C(=O)[C@@H]4CC[C@H]23)cc1`, the composite z-score worked out at 0.271.
The value for `COC(=O)CC=C[C@H](C)[C@@H](OCc1cccc(Br)c1)[C@@H](C)[C@H](OC)C1CCCCC1` was -0.412; that for `Cc1ccc(S(=O)(=O)N[C@@H]2COC(=O)[C@@H](C)COC(=O)CC=C[C@H]2C)cc1` was -0.548.
In the case of `O=C1[C@H]2[C@H]3[C@H](O)[C@H](O)CC(=NO[C@@H]4O[C@H](CO)[C@@H](O)[C@H](O)[C@H]4O)[C@H]3CC[C@H]2C(=O)N1c1cccc(Oc2ccccc2)c1` it was 0.543; in that of `CCC1=NOC(CCC2CC(OC(=O)NCc3cccc4c3OCO4)CC3(CCCC(COC(=O)NCCc4ccccc4OC)O3)O2)C1` (centres undefined), 2.38; in that of `CCOC(=O)[C@H](CC(C)C)NC(=O)CCC1CC(OC(=O)NCc2cccc3ccccc23)CC2(CCCC(COC(=O)NCCOc3ccccc3)O2)O1` (some centres undefined), 1.13.
The value for `O=c1n(Cc2cc3c(cc2Cl)OCO3)c(=O)n2n1CC[C@@H]1C(=NOCc3ccccc3)[C@H]3O[C@H]3[C@@H](O)[C@@H]12` was -0.056; that for `COC(=O)[C@@H]1CC[C@H](C)[C@@H](c2ccc(C)cc2)N1C(=O)c1ccc(C=NO[C@@H](C)c2cn([C@H](CO)Cc3ccccc3)nn2)cc1` was 1.57.
